The full list was thinned out, with hits kept by preference.
Chlamy TAG: inducers of TAG accumulation in Chlamydomonas, primary screen, qHTS, Chlamydomonas reinhardtii; AID 1159537, 2015; calls only at 10 µM (by protocol); Nile Red fluorescence, 72 h; 44,000 compounds, 0.84% hits; call rule not given here;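 further: hits raise Nile Red signal meaning more stored TAG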
Calls only; i = inactive; + = active, no number.

SMILES	Chlamy TAG
O=C(COc1ccc(Cl)cc1)N1CCN(c2cccc(Cl)c2)CC1	i
O=C(NC1CCCCC1)c1ccc([N+](=O)[O-])o1	i
COc1ccc(CN2CCCC(O)C2)cc1C (stereo not given)	i
COc1cc(Br)cc(CN(C)CCN(C)C)c1O	i
NS(=O)(=O)c1ccc([N+](=O)[O-])cc1	i
CN(CC(=O)NCc1ccco1)S(=O)(=O)c1ccc(Cl)cc1	i
O=C(Nc1ccc(S(=O)(=O)N2CCCC2)cc1)c1ccccc1I	i
Clc1ccc(OCCCN2CCOCC2)cc1	i
Cc1ccccc1NC(=O)C(C)(C)Oc1ccc(Cl)cc1	i
Cc1ccc(C(=O)N2CCN(c3cccc(C)c3C)CC2)cc1[N+](=O)[O-]	i
Cc1ccc(OCCCn2ccnc2)c([N+](=O)[O-])c1	i
COc1ccc(Cc2cnc(NC(=O)Cc3ccccc3)s2)cc1	i
CCN(Cc1ccccc1)S(=O)(=O)Cc1ccccc1	i
COc1ccc(CN2CCN(c3ncnc4sc5c(c34)CCCC5)CC2)cc1	+
COc1cc(NC(=O)c2ccc(OC)c([N+](=O)[O-])c2)c(OC)cc1Cl	i
Cc1ccc(S(=O)(=O)N(C)c2ccc([N+](=O)[O-])cc2)cc1	i
O=S(=O)(c1ccc(F)cc1)N1CCN(c2ccccc2)CC1	i
COc1ccc(-c2noc(-c3ccc(Cl)cc3)n2)cc1OC	i
COc1ccc(CNC2CCCC2)cc1OC	i
O=C(NC1CCCCCC1)c1cccc([N+](=O)[O-])c1	i
Cc1ccc(OCCCn2ccnc2)c(Br)c1	+
CCc1ccc(CN2CCSCC2)cc1	i
O=C(Cc1ccc(Cl)cc1)Nc1ccc(N2CCN(C(=O)c3ccccc3)CC2)cc1	i
CCOc1cc(C(=O)Nc2c(C)n(C)n(-c3ccccc3)c2=O)cc(OCC)c1OCC	i
O=C1C(=O)N(CCCO)C(c2ccccc2)C1=C(O)c1ccccc1 (stereo not given)	i
SMILES	Chlamy TAG
COc1ccc(CNCc2ccc(OC)cc2)cc1	i
CC(C)(CO)NC(=O)CC12CC3CC(CC(C3)C1)C2	i
CNCC(=O)NC12CC3CC(CC(C3)C1)C2	i
CC(C)(C)C#CC1(C(=O)O)C(C)(C)C1(C)C	i
COc1cccc(-c2cc(CC(C)C)nc(N)c2C#N)c1	i
CC(=O)Nc1cccc(-c2nnc(SCC(=O)c3ccc(Br)cc3)n2C)c1	i
CCc1nc2c(cnn2-c2ccccc2)c(=O)n1-c1cccnc1	i
Cc1ccc(C)c(NC(=O)C(C)Sc2ccccc2)c1 (stereo not given)	i
COc1ccc(CN(C)C2CCCCC2)cc1	+
CSc1ccc(CN2CCSCC2)cc1	+
COc1ccc(CN(C)C2CCCCC2)cc1C	+
Cc1ccc(NC(=O)c2ccc(Cl)cc2)c(C)c1	i
Cc1ccc(OCCCCn2ccnc2)c(Br)c1	i
Cc1ccccc1OCCCCN1CCCCC1	i
Cc1ccc(OCCCCN2CCOCC2)cc1	+
O=C(c1ccc(CN2CCc3ccccc3C2)cc1)N1CCN(c2ccccc2F)CC1	+
Cc1c(C)n(C(=O)CSc2nnc(N)s2)c2ccccc12	i
O=C(Nc1ccc([N+](=O)[O-])cc1)c1cccc(Cl)c1Cl	+
O=[N+]([O-])c1ccc(CNC2CCCC2)cc1	+
Cc1nc(SCc2nc3ccccc3[nH]2)[nH]c(=O)c1C	i
COc1cccc(NS(=O)(=O)c2cc([N+](=O)[O-])ccc2C)c1	i
c1ccc(N2CCN(Cc3ccsc3)CC2)nc1	i
Cc1ccccc1OCCCN1CCOCC1	i
O=C(Nc1ccc(F)cc1)c1cccc(Cl)c1Cl	i
Cc1ccc(OCCCN2CCOCC2)c(C)c1	+
SMILES	Chlamy TAG
N#Cc1c(-n2ncnc2-c2ccc(F)cc2)sc2c1CCCC2	i
O=C(CN1CCCCC1)NCC12CC3CC(CC(C3)C1)C2	+
O=C(CSc1nnc(COc2ccc3c(c2)CCCC3)o1)Nc1nc(-c2ccccc2)cs1	i
Cc1ccc(OCCCN2CCCCC2)c(C)c1	i
Clc1cccc(N2CCN(Cc3cccs3)CC2)c1	i
O=C(Cc1ccc(Br)cc1)Nc1cccc(F)c1	i
CC(=O)N1CCN(c2ccc(C(=O)c3ccccc3)cc2F)CC1	i
O=C(Nc1ccc(NS(=O)(=O)c2ccccc2)cc1)c1ccccc1	i
CC(C)c1ccc(N(CC(N)=O)S(C)(=O)=O)cc1	i
CS(=O)(=O)N1CCN(C2C3CC4CC(C3)CC2C4)CC1 (stereo not given)	+
O=C(CCN1CCOCC1)NC12CC3CC(CC(C3)C1)C2	i
O=C(CCCc1ccccc1)NC1CCCC1	i
O=C(c1ccccc1)N1CCN(C2C3CC4CC(C3)CC2C4)CC1 (stereo not given)	i
Cc1ccc(Cn2cnc3c(cnn3-c3ccccc3)c2=O)c(C)c1	+

Screening data as filed in PubChem.
